Assay outcomes as filed in PubChem.
Pol beta inh: qHTS Assay for Inhibitors of DNA Polymerase Beta; AID 485314, 2010; 340,000 tested, 1.3% active; P06746; Potency, µM (top dose mostly 114 µM), for the others: at the highest dose activity change, negative = inhibition, hits mostly inhibitors; Pol beta primer extension/strand displacement, fluorescence kinetic; note: % is set by controls: 0 for no effect and ±100 for the full control effect
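Preincubation: enzyme (10 nM) with compound, 15 min, RT. Reaction: substrate added to 50 nM final. Reads: 0 and 10 min. Analysis: normalized, Hill fit.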
POLH inh: qHTS for Inhibitors of Polymerase Eta; DNA polymerase eta (Homo sapiens), Q9Y253; recombinant Pol eta, fluorescent DNA replication assay; Potency, µM (top dose mostly 114 µM), for inactives: at the highest dose activity change, negative = inhibition, most hits filed as inhibitors; 390,000 tested, 1.2% active; AID 588591, 2011; note: % is set by controls: 0 for no effect and ±100 for the full control effect
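Fluorescent replication assay: 50 nM final substrate added after a 15 min room-temperature compound preincubation with 10 nM enzyme. Signal taken at 0 min and again at 10 min.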
POLK inh: qHTS for Inhibitors of Polymerase Kappa. DNA polymerase kappa (Homo sapiens), Q9UBT6. purified Pol kappa, fluorescent DNA synthesis assay, 10 min. Potency, µM (doses to about 107 µM), for the others: top-dose activity, negative = inhibition, most hits filed as inhibitors. 400,000 tested, 0.53% active. AID 588579, 2011; note: % is set by controls: 0 for no effect and ±100 for the full control effect
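Fluorescent qHTS in 1536-well format: enzyme (10 nM) and compound sat 15 min at room temperature before 50 nM substrate (final) was added. Signal taken at 0 and 10 min; no-enzyme buffer wells were negative controls.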
FEN1 inhibitor: qHTS Assay for the Inhibitors of Human Flap endonuclease 1 (FEN1); Recombinant FEN1 flap cleavage, fluorescence, 15 min; Potency, µM (highest dose often 114 µM), for inactives: at the top dose activity change, negative = inhibition, usual class: inhibitors; P39748; AID 588795, 2011; 390,000 tested, 0.35% active; note: % is set by controls: 0 for no effect and ±100 for the full control effect; nearly all actives have a fitted effect of over 65% in size
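Quantitative HTS format: each compound was titrated, incubated with 10 nM nuclease for 15 min at room temperature, then challenged with flap substrate at 50 nM final. Signal change over 15 min gave concentration–effect curves.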
Pol iota inh: qHTS for Inhibitors of Polymerase Iota | Pol iota fluorescent replication assay, 10 min | AID 588590, 2011 | DNA polymerase iota (Homo sapiens), Q9UNA4 | 390,000 tested, 1% active | Potency, µM (series often up to 115 µM), without a hit: at the highest dose activity, negative = inhibition, actives largely listed as inhibitors
Target sequence (Q9UNA4 whole entry, looked up): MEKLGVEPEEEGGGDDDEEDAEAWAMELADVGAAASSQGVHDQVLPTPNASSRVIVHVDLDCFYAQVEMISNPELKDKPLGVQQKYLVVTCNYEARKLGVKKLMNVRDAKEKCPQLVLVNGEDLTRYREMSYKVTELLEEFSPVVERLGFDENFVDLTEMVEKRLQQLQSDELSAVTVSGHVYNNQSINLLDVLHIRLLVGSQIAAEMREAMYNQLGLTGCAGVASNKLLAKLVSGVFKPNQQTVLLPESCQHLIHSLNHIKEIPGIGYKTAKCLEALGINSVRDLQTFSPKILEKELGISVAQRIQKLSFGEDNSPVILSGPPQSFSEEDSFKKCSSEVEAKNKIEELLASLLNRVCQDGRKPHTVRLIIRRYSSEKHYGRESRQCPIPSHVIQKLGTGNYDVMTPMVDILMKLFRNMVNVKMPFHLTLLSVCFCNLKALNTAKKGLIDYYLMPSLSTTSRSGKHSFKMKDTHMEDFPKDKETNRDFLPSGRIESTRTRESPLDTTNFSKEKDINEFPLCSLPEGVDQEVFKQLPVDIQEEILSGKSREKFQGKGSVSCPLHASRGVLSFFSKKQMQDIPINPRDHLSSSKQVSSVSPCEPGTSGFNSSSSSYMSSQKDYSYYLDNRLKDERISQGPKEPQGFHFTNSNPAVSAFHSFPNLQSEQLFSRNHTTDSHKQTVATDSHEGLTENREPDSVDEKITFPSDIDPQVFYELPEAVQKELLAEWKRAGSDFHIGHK
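Pol iota at 10 nM preincubated 15 min with compounds at room temperature; reaction started with fluorescent substrate, 50 nM final. Fluorescence read kinetically at 0 and 10 min; buffer-only wells as negative control.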
TDP1 block: qHTS Assay for Inhibitors of Tyrosyl-DNA Phosphodiesterase (TDP1); Tyrosyl-DNA phosphodiesterase 1 (Homo sapiens), Q9NUW8; recombinant TDP1, AlphaScreen DNA substrate cleavage; Potency, µM (highest dose often 130 µM), without a hit: at the top dose activity change, negative = inhibition, most hits filed as inhibitors; 350,000 tested, 0.28% active; AID 485290, 2010; note: % is set by controls: 0 for no effect and ±100 for the full control effect; nearly all actives have a fitted effect of over 40% in size
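Recombinant E. coli-expressed Tdp1 (1 nM) preincubated with compound 15 min at RT, then 5'-biotin/3'-phosphotyrosine-FITC DNA substrate (15 nM) added for 5 min. AlphaScreen beads (10 ug/ml) added, 10 min RT; tyrosine-FITC cleavage read as signal loss.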
The depositor's hits bear a star; [ ] = dose if it differs, or a comment. In the library only some 2.4% were active in any assay of this set; here they are far more common. Calls come from the whole dose curve; as a rule, active = well fitted curve in the direction sought with a large enough effect; inconclusive = small, poorly fitted or top-dose-only effect, or another doubt; inactive = no such curve, though single readings can be large; an effect the other way counts as inactive or inconclusive. Potency is the fitted concentration of half-maximal effect.

What do the screens show for `CC(Cc1ccc(C(C)(C)C)cc1)CN1CC(C)OC(C)C1` (stereo not drawn)?
POLK inh: -1%[60.1 µM]; TDP1 block: 15%

How did O=c1[nH]c(=O)n(Cc2ccccc2)c(O)c1C=NCCCO do in these assays?
Pol beta inh: inconclusive; POLH inh: -6%; POLK inh: -12%; FEN1 inhibitor: -18%; Pol iota inh: 25%; TDP1 block: -3%

Results for Brc1cccc(-c2ccccc2)c1 ?
TDP1 block: 1%

How did CCCCC(C#N)(Cn1cncn1)c1ccc(Cl)cc1 (stereo not drawn) do in these assays?
POLK inh: 15%[60.1 µM]; TDP1 block: 12%

Results for Cl.Cl.Cl.Cl.Cl.Cl.N.N.N.N.NNNNN.NNNNN.O.O.[Ru].[Ru].[Ru] ?
POLK inh: inconclusive; TDP1 block: 20%

How did COC(=O)C1=Nc2ccccc2/C1=C\c1c(O)n(-c2ccc(Br)cc2)c(=O)[nH]c1=O do in these assays?
Pol beta inh: inconclusive; POLH inh: 35µM*; POLK inh: -10%; FEN1 inhibitor: -14%; Pol iota inh: -6%; TDP1 block: -2%

What do the screens show for `Cc1cc(C)cc(OCCOc2cccc(C=C3C(=O)NC(=O)NC3=O)c2)c1`?
Pol beta inh: 0%; POLH inh: -18%; POLK inh: -5%; FEN1 inhibitor: inconclusive; Pol iota inh: inconclusive; TDP1 block: 79µM*

Results for C=CCn1c(O)c(/C=C2/C=CC=N2)c(=O)[nH]c1=O ?
Pol beta inh: 19%; POLH inh: inconclusive; POLK inh: -19%; FEN1 inhibitor: -15%; Pol iota inh: 20µM*; TDP1 block: -4%

What do the screens show for `O=C(c1ccc2nc(-c3ccco3)c(-c3ccco3)nc2c1)N1CCC2(CC1)OCCO2`?
Pol beta inh: 20µM*; POLH inh: 16µM*; POLK inh: inconclusive; FEN1 inhibitor: -8%; Pol iota inh: inconclusive

How did COc1ccc(CNC(=O)C2CCN(c3nc(OC)nc(OC)n3)CC2)cc1 do in these assays?
Pol beta inh: 38%; POLH inh: -4%; POLK inh: -1%; FEN1 inhibitor: -2%; Pol iota inh: 89µM*

Results for C[C@@H]1O[C@@H](Oc2c(-c3ccc(O)c(O)c3)oc3cc(O)cc(O)c3c2=O)[C@H](O)[C@H](O)[C@H]1O ?
POLH inh: inconclusive; POLK inh: 45µM*; FEN1 inhibitor: inconclusive; Pol iota inh: 35µM*; TDP1 block: 7%

How did CCN(CC)c1ccc(/C=C2\C(=O)NC(=O)N(CC3CCCO3)C2=O)cc1 (stereo not drawn) do in these assays?
Pol beta inh: 22%; POLH inh: 2%; POLK inh: -10%; FEN1 inhibitor: inconclusive; Pol iota inh: -3%; TDP1 block: 3%

How did CCCCn1c(O)c(/C=C2\C=Nc3ccccc32)c(=O)[nH]c1=O do in these assays?
Pol beta inh: -2%; POLH inh: -5%; POLK inh: -6%; FEN1 inhibitor: 2%; Pol iota inh: inconclusive

What do the screens show for `O=c1[nH]c(=O)n(-c2ccccc2)c(O)c1/C=C1/C(c2ccccc2)=Nc2ccccc21`?
Pol beta inh: -17%; POLH inh: -10%; POLK inh: 4%; FEN1 inhibitor: -2%; Pol iota inh: 26%; TDP1 block: -6%

Results for COc1cc2c(cc1O)C[C@H]1NCCc3cc4c(c-2c31)OCO4 ?
Pol beta inh: 40µM*; POLH inh: inconclusive; POLK inh: inconclusive; FEN1 inhibitor: 10µM*; Pol iota inh: 14µM*; TDP1 block: 4%
